Data from ChEMBL document CHEMBL2218924, “A broad activity screen in support of a chemogenomic map for kinase signalling research and drug discovery” (Biochem J, 2013).

The molecules below were run against Serine/threonine-protein kinase PAK 5 (Homo sapiens) (UniProt Q9P286). Settings: at 1 µM.
Sequence of Serine/threonine-protein kinase PAK 5 (Homo sapiens) (Q9P286 whole entry, looked up): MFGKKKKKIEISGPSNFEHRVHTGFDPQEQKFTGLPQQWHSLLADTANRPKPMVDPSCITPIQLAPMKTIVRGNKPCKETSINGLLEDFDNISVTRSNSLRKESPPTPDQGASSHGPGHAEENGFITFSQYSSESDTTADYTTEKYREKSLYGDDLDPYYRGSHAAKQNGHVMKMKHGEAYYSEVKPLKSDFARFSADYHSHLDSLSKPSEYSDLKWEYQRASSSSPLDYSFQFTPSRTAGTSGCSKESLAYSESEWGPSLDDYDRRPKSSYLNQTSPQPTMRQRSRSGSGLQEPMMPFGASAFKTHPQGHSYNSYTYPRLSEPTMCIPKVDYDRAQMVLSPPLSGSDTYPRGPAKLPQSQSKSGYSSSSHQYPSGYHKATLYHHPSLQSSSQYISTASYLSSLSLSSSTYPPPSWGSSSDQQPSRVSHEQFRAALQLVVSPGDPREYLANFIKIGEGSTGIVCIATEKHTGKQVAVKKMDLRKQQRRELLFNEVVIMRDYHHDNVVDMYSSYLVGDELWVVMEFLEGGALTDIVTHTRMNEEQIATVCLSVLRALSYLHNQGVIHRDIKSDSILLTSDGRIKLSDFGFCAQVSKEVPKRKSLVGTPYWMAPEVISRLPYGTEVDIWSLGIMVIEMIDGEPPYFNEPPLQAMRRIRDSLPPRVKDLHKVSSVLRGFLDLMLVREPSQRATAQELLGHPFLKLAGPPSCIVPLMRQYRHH

SMILES | residual activity [%]
O=[N+]([O-])/C=C/c1ccc2c(c1)OCO2 | 103
COc1cc2ncnc(Nc3ccc(OCc4ccccc4)cc3)c2cc1OC | 83
CC(C)[C@H](CO)Nc1nc(Nc2cccc(Cl)c2)c2ncn(C(C)C)c2n1 | 50
C[S+]([O-])c1ccc(-c2nc(-c3ccc(F)cc3)c(-c3ccncc3)[nH]2)cc1 (stereo not drawn) | 105
COC(=O)[C@@]1(O)C[C@H]2O[C@]1(C)n1c3ccccc3c3c4c(c5c6ccccc6n2c5c31)C(=O)NC4 | 6
c1cc(-c2cnn3cc(-c4ccc(OCCN5CCCCC5)cc4)cnc23)ccn1 | 87
CCn1cnc2c(Nc3cccc(Cl)c3)nc(N[C@@H]3CCCC[C@@H]3N)nc21 | 38
O=C1c2ccccc2-c2nc3nnnn3nc21 | 80
COc1cc(OC)c(/C=C2\C(=O)Nc3ccccc32)c(OC)c1 | 96
O=c1[nH]c2ccccc2n1C1CCN(Cc2ccc(-c3nc4cc5[nH]cnc5cc4nc3-c3ccccc3)cc2)CC1 | 84
CCc1nc(-c2ccc(OC)cc2)[nH]c1-c1ccncc1 | 111
O=C1Nc2ccc3ncsc3c2/C1=C/c1c[nH]cn1 | 70

These molecules were tested against Serine/threonine-protein kinase PAK 5 (Homo sapiens) (UniProt Q9P286). Settings: at 10 µM.

SMILES | residual activity [%]
O=[N+]([O-])/C=C/c1ccc2c(c1)OCO2 | 92
COc1cc2ncnc(Nc3ccc(OCc4ccccc4)cc3)c2cc1OC | 79
CC(C)[C@H](CO)Nc1nc(Nc2cccc(Cl)c2)c2ncn(C(C)C)c2n1 | 11
C[S+]([O-])c1ccc(-c2nc(-c3ccc(F)cc3)c(-c3ccncc3)[nH]2)cc1 (stereo not drawn) | 104
COC(=O)[C@@]1(O)C[C@H]2O[C@]1(C)n1c3ccccc3c3c4c(c5c6ccccc6n2c5c31)C(=O)NC4 | 1
c1cc(-c2cnn3cc(-c4ccc(OCCN5CCCCC5)cc4)cnc23)ccn1 | 69
CCn1cnc2c(Nc3cccc(Cl)c3)nc(N[C@@H]3CCCC[C@@H]3N)nc21 | 11
O=C1c2ccccc2-c2nc3nnnn3nc21 | 74
COc1cc(OC)c(/C=C2\C(=O)Nc3ccccc32)c(OC)c1 | 93
O=c1[nH]c2ccccc2n1C1CCN(Cc2ccc(-c3nc4cc5[nH]cnc5cc4nc3-c3ccccc3)cc2)CC1 | 67
CCc1nc(-c2ccc(OC)cc2)[nH]c1-c1ccncc1 | 105
O=C1Nc2ccc3ncsc3c2/C1=C/c1c[nH]cn1 | 34
COc1ccc2c(c[n+](C)c3c4cc5c(cc4ccc23)OCO5)c1OC | 87

These molecules were tested against Serine/threonine-protein kinase PAK 6 (Homo sapiens) (UniProt Q9NQU5). Settings: at 1 µM.
Sequence of Serine/threonine-protein kinase PAK 6 (Homo sapiens) (Q9NQU5 whole entry, looked up): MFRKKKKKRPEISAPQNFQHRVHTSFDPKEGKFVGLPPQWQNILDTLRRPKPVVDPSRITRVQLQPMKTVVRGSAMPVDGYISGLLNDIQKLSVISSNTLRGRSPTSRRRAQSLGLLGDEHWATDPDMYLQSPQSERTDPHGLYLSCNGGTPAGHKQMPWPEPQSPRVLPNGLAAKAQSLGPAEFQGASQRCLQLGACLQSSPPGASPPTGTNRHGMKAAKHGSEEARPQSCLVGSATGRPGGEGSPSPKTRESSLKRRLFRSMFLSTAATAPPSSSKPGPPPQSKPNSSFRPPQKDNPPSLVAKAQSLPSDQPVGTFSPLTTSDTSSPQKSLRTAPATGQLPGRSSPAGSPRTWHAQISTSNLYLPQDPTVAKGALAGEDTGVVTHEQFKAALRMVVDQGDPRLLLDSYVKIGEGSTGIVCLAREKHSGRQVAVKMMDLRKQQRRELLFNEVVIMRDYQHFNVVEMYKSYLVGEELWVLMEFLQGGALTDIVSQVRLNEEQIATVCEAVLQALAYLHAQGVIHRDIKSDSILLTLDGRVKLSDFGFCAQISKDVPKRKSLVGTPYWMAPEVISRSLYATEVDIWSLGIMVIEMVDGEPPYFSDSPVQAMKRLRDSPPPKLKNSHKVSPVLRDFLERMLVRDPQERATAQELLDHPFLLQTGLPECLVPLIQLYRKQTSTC

SMILES | residual activity [%]
COc1cc2ncnc(Nc3ccc(OCc4ccccc4)cc3)c2cc1OC | 100
CC(C)[C@H](CO)Nc1nc(Nc2cccc(Cl)c2)c2ncn(C(C)C)c2n1 | 57
C[S+]([O-])c1ccc(-c2nc(-c3ccc(F)cc3)c(-c3ccncc3)[nH]2)cc1 (stereo not drawn) | 110
COc1ccc2c(c1)/C(=C/c1cnc[nH]1)C(=O)N2 | 98
COC(=O)[C@@]1(O)C[C@H]2O[C@]1(C)n1c3ccccc3c3c4c(c5c6ccccc6n2c5c31)C(=O)NC4 | 0
CC(C)(C)c1cc(C=C(C#N)C#N)cc(Br)c1O | 111
O=C1NC(=O)c2c1c1c3ccccc3n3c1c1c2c2ccccc2n1C1CCC3O1 | 19
CCn1cnc2c(Nc3cccc(Cl)c3)nc(N[C@@H]3CCCC[C@@H]3N)nc21 | 38
O=C1c2ccccc2-c2nc3nnnn3nc21 | 112
O=c1[nH]c2ccccc2n1C1CCN(Cc2ccc(-c3nc4cc5[nH]cnc5cc4nc3-c3ccccc3)cc2)CC1 | 121
N/C(=N\[N+](=O)[O-])N/N=C\c1ccc(-c2cccc([N+](=O)[O-])c2)o1 | 82
O=C1Nc2ccc3ncsc3c2/C1=C/c1c[nH]cn1 | 83
COc1ccc2c(c[n+](C)c3c4cc5c(cc4ccc23)OCO5)c1OC | 99

What follows are molecules tested against Serine/threonine-protein kinase PAK 6 (Homo sapiens) (UniProt Q9NQU5). Settings: at 10 µM.

SMILES | residual activity [%]
O=[N+]([O-])/C=C/c1ccc2c(c1)OCO2 | 102
COc1cc2ncnc(Nc3ccc(OCc4ccccc4)cc3)c2cc1OC | 103
CC(C)[C@H](CO)Nc1nc(Nc2cccc(Cl)c2)c2ncn(C(C)C)c2n1 | 13
C[S+]([O-])c1ccc(-c2nc(-c3ccc(F)cc3)c(-c3ccncc3)[nH]2)cc1 (stereo not drawn) | 100
COc1ccc2c(c1)/C(=C/c1cnc[nH]1)C(=O)N2 | 53
COC(=O)[C@@]1(O)C[C@H]2O[C@]1(C)n1c3ccccc3c3c4c(c5c6ccccc6n2c5c31)C(=O)NC4 | -1
CC(C)(C)c1cc(C=C(C#N)C#N)cc(Br)c1O | 96
O=C1NC(=O)c2c1c1c3ccccc3n3c1c1c2c2ccccc2n1C1CCC3O1 | 15
CCn1cnc2c(Nc3cccc(Cl)c3)nc(N[C@@H]3CCCC[C@@H]3N)nc21 | 10
O=C1c2ccccc2-c2nc3nnnn3nc21 | 112
COc1cc(OC)c(/C=C2\C(=O)Nc3ccccc32)c(OC)c1 | 93
O=c1[nH]c2ccccc2n1C1CCN(Cc2ccc(-c3nc4cc5[nH]cnc5cc4nc3-c3ccccc3)cc2)CC1 | 68
N/C(=N\[N+](=O)[O-])N/N=C\c1ccc(-c2cccc([N+](=O)[O-])c2)o1 | 70
O=C1Nc2ccc3ncsc3c2/C1=C/c1c[nH]cn1 | 36
COc1ccc2c(c[n+](C)c3c4cc5c(cc4ccc23)OCO5)c1OC | 61
